# Experimental data: PubChem BioAssay AID1159580 (chemical genetic matrix, 2015)
# In all, about 5,500 compounds went through this assay and about 2,000 (36%) were called active. Roughly 18% stayed inconclusive and do not appear here. This is one part of the list. A number with no mark means an inactive call. Rule as the data show it: active = normalized growth mostly below about 0.91 (no sharp cut-off); inconclusive = no clear call, values can overlap the other calls; inactive = mostly above about 0.92.
# Test: chemical genetic growth profiling, strain panel (AID 1159580);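 also: tested at 20 µM; growth read once vehicle control cultures reached saturation at 30 °C; 1 = growth at the plate median or of vehicle wells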
# Conditions: growth OD
smiles,measurement,setting,value
CN1CCN(CCC=C2c3ccccc3Sc3ccc(S(=O)(=O)N(C)C)cc32)CC1,normalized growth,"S. cerevisiae deletion strains, locus YJR043C, strain POL32, stronger effect = lower value",1.01
same,normalized growth,"S. cerevisiae deletion strains, locus YJR066W, strain TOR1, stronger effect = lower value",0.922
same,normalized growth,"S. cerevisiae deletion strains, locus YKL009W, strain mrt4, stronger effect = lower value",0.971
same,normalized growth,"S. cerevisiae deletion strains, locus YKL068W, stronger effect = lower value",1.01
same,normalized growth,"S. cerevisiae deletion strains, locus YKL085W, strain MDH1 (second series), stronger effect = lower value",1
same,normalized growth,"S. cerevisiae deletion strains, locus YKL085W, strain MDH1, stronger effect = lower value",1
same,normalized growth,"S. cerevisiae deletion strains, locus YKL160W, strain elf1, stronger effect = lower value",0.97
same,normalized growth,"S. cerevisiae deletion strains, locus YKL190W, strain CNB1, stronger effect = lower value",1.02
same,normalized growth,"S. cerevisiae deletion strains, locus YKR001C, strain vps1, stronger effect = lower value",0.916
same,normalized growth,"S. cerevisiae deletion strains, locus YKR026C, strain gcn3, stronger effect = lower value",1.01
same,normalized growth,"S. cerevisiae deletion strains, locus YKR091W, strain srl3, stronger effect = lower value",1.01
same,normalized growth,"S. cerevisiae deletion strains, locus YLL001W, strain dnm1, stronger effect = lower value",0.906
same,normalized growth,"S. cerevisiae deletion strains, locus YLL026W, stronger effect = lower value",1
same,normalized growth,"S. cerevisiae deletion strains, locus YLL041C, strain sdh2, stronger effect = lower value",0.992
same,normalized growth,"S. cerevisiae deletion strains, locus YLR027C, strain aat2, stronger effect = lower value",0.982
same,normalized growth,"S. cerevisiae deletion strains, locus YLR039C, strain RIC1, stronger effect = lower value",1.27
same,normalized growth,"S. cerevisiae deletion strains, locus YLR058C, strain SHM2, stronger effect = lower value",1.01
same,normalized growth,"S. cerevisiae deletion strains, locus YLR102C, strain apc9, stronger effect = lower value",0.964
same,normalized growth,"S. cerevisiae deletion strains, locus YLR113W, strain HOG1, stronger effect = lower value",0.983
same,normalized growth,"S. cerevisiae deletion strains, locus YLR221C, strain rsa3, stronger effect = lower value",0.979
same,normalized growth,"S. cerevisiae deletion strains, locus YLR258W, strain gsy2, stronger effect = lower value",0.991
same,normalized growth,"S. cerevisiae deletion strains, locus YLR262C, strain YPT6 (second series), stronger effect = lower value",1.11
same,normalized growth,"S. cerevisiae deletion strains, locus YLR262C, strain YPT6, stronger effect = lower value",1.31
same,normalized growth,"S. cerevisiae deletion strains, locus YLR268W, strain sec22, stronger effect = lower value",0.88 (active)
same,normalized growth,"S. cerevisiae deletion strains, locus YLR320W, strain mms22, stronger effect = lower value",0.893
same,normalized growth,"S. cerevisiae deletion strains, locus YLR330W, strain CHS5, stronger effect = lower value",1
same,normalized growth,"S. cerevisiae deletion strains, locus YLR342W, strain FKS1 (second series), stronger effect = lower value",0.99
same,normalized growth,"S. cerevisiae deletion strains, locus YLR342W, strain FKS1, stronger effect = lower value",0.954
same,normalized growth,"S. cerevisiae deletion strains, locus YLR357W, strain rsc2, stronger effect = lower value",0.983
same,normalized growth,"S. cerevisiae deletion strains, locus YLR370C, strain arc18, stronger effect = lower value",0.964
same,normalized growth,"S. cerevisiae deletion strains, locus YLR371W, strain rom2, stronger effect = lower value",0.976
same,normalized growth,"S. cerevisiae deletion strains, locus YLR384C, strain iki3, stronger effect = lower value",1.02
same,normalized growth,"S. cerevisiae deletion strains, locus YLR418C, strain cdc73, stronger effect = lower value",0.764 (active)
same,normalized growth,"S. cerevisiae deletion strains, locus YML016C, strain PPZ1, stronger effect = lower value",1
same,normalized growth,"S. cerevisiae deletion strains, locus YML032C, strain rad52, stronger effect = lower value",0.896 (active)
same,normalized growth,"S. cerevisiae deletion strains, locus YML120C, strain ndi1, stronger effect = lower value",0.984
same,normalized growth,"S. cerevisiae deletion strains, locus YML124C, strain tub3, stronger effect = lower value",0.988
same,normalized growth,"S. cerevisiae deletion strains, locus YMR058W, strain fet3, stronger effect = lower value",0.954
same,normalized growth,"S. cerevisiae deletion strains, locus YMR078C, strain ctf18, stronger effect = lower value",0.983
same,normalized growth,"S. cerevisiae deletion strains, locus YMR125W, strain sto1, stronger effect = lower value",1
same,normalized growth,"S. cerevisiae deletion strains, locus YMR129W, stronger effect = lower value",1.03
same,normalized growth,"S. cerevisiae deletion strains, locus YMR205C, strain PFK2, stronger effect = lower value",0.96
same,normalized growth,"S. cerevisiae deletion strains, locus YMR223W, strain ubp8, stronger effect = lower value",0.899 (active)
same,normalized growth,"S. cerevisiae deletion strains, locus YMR231W, strain pep5, stronger effect = lower value",1.02
same,normalized growth,"S. cerevisiae deletion strains, locus YMR263W, strain SAP30, stronger effect = lower value",1.02
same,normalized growth,"S. cerevisiae deletion strains, locus YMR307W, strain GAS1, stronger effect = lower value",1.07
same,normalized growth,"S. cerevisiae deletion strains, locus YNL067W, strain RPL9B, stronger effect = lower value",1.01
same,normalized growth,"S. cerevisiae deletion strains, locus YNL071W, strain lat1, stronger effect = lower value",0.978
same,normalized growth,"S. cerevisiae deletion strains, locus YNL183C, strain NPR1, stronger effect = lower value",0.946
same,normalized growth,"S. cerevisiae deletion strains, locus YNL209W, strain ssb2, stronger effect = lower value",0.972
same,normalized growth,"S. cerevisiae deletion strains, locus YNL233W, strain BNI4, stronger effect = lower value",1
same,normalized growth,"S. cerevisiae deletion strains, locus YNL248C, strain rpa49, stronger effect = lower value",0.942
same,normalized growth,"S. cerevisiae deletion strains, locus YNL250W, strain rad50, stronger effect = lower value",0.992
same,normalized growth,"S. cerevisiae deletion strains, locus YNL271C, strain bni1, stronger effect = lower value",0.986
same,normalized growth,"S. cerevisiae deletion strains, locus YNL298W, strain CLA4, stronger effect = lower value",0.977
same,normalized growth,"S. cerevisiae deletion strains, locus YNL307C, strain MCK1, stronger effect = lower value",0.791 (active)
same,normalized growth,"S. cerevisiae deletion strains, locus YNL322C, strain KRE1 (second series), stronger effect = lower value",0.996
same,normalized growth,"S. cerevisiae deletion strains, locus YNL322C, strain KRE1, stronger effect = lower value",1.01
same,normalized growth,"S. cerevisiae deletion strains, locus YNR049C, strain mso1, stronger effect = lower value",1.01
same,normalized growth,"S. cerevisiae deletion strains, locus YNR052C, strain pop2, stronger effect = lower value",0.971
same,normalized growth,"S. cerevisiae deletion strains, locus YOL006C, strain TOP1, stronger effect = lower value",0.983
same,normalized growth,"S. cerevisiae deletion strains, locus YOL012C, strain htz1",0.994
same,normalized growth,"S. cerevisiae deletion strains, locus YOL147C, strain pex11, stronger effect = lower value",0.959
same,normalized growth,"S. cerevisiae deletion strains, locus YOR001W, strain rrp6, stronger effect = lower value",0.977
same,normalized growth,"S. cerevisiae deletion strains, locus YOR061W, strain CKA2, stronger effect = lower value",1
same,normalized growth,"S. cerevisiae deletion strains, locus YOR069W, strain VPS5, stronger effect = lower value",1.01
same,normalized growth,"S. cerevisiae deletion strains, locus YOR070C, strain gyp1, stronger effect = lower value",0.991
same,normalized growth,"S. cerevisiae deletion strains, locus YOR080W, strain dia2, stronger effect = lower value",1.03
same,normalized growth,"S. cerevisiae deletion strains, locus YOR083W, strain WHI5, stronger effect = lower value",0.937
same,normalized growth,"S. cerevisiae deletion strains, locus YOR106W, strain vam3, stronger effect = lower value",1
same,normalized growth,"S. cerevisiae deletion strains, locus YOR136W, strain idh2, stronger effect = lower value",0.981
same,normalized growth,"S. cerevisiae deletion strains, locus YOR144C, strain elg1, stronger effect = lower value",0.988
same,normalized growth,"S. cerevisiae deletion strains, locus YOR184W, strain ser1, stronger effect = lower value",0.934
same,normalized growth,"S. cerevisiae deletion strains, locus YOR231W, strain MKK1, stronger effect = lower value",0.984
same,normalized growth,"S. cerevisiae deletion strains, locus YOR265W, strain rbl2, stronger effect = lower value",0.995
same,normalized growth,"S. cerevisiae deletion strains, locus YOR270C, strain vph1, stronger effect = lower value",0.763 (active)
same,normalized growth,"S. cerevisiae deletion strains, locus YOR290C, strain snf2, stronger effect = lower value",0.913
same,normalized growth,"S. cerevisiae deletion strains, locus YOR316C, strain cot1, stronger effect = lower value",0.968
same,normalized growth,"S. cerevisiae deletion strains, locus YPL051W, strain arl3, stronger effect = lower value",0.95
same,normalized growth,"S. cerevisiae deletion strains, locus YPL078C, strain atp4, stronger effect = lower value",0.925
same,normalized growth,"S. cerevisiae deletion strains, locus YPL106C, strain sse1, stronger effect = lower value",0.947
same,normalized growth,"S. cerevisiae deletion strains, locus YPL240C, strain hsp82, stronger effect = lower value",0.999
same,normalized growth,"S. cerevisiae deletion strains, locus YPL256C, strain CLN2, stronger effect = lower value",0.965
same,normalized growth,"S. cerevisiae deletion strains, locus YPR119W, strain clb2, stronger effect = lower value",0.968
same,normalized growth,"S. cerevisiae deletion strains, locus YPR141C, strain kar3, stronger effect = lower value",1.02
same,normalized growth,"S. cerevisiae deletion strains, locus YPR163C, strain tif3, stronger effect = lower value",0.977
same,normalized growth,"S. cerevisiae deletion strains, locus YPR167C, strain met16, stronger effect = lower value",0.985
same,normalized growth,"S. cerevisiae deletion strains, strain wtn01, stronger effect = lower value",0.953
same,normalized growth,"S. cerevisiae strains, strain wild type, stronger effect = lower value",1.01
